Assay results taken from publication PMC7819943, “Rice protein-binding microarrays: a tool to detect cis-acting elements near promoter regions in rice”.
Over roughly 68,000 sequences, “fluorescence intensity (a.u.)” has its median near 9,100; the highest 2% begin near 16,000. Shown is part of a subset that was picked to be rich in the highest values.

Target: OsWRKY34 (Oryza sativa, UniProt Q0JBA9 1-250)
Experiment: protein-binding microarray (RPBM); PBS, 2% BSA, 51.3 ng/ul salmon testes DNA, 50 uM zinc acetate, 200 nM TF, 25 C, 1 h; high values mean tight binding
Conditions: protein: recombinant; tags: N-terminal polyhistidine and DsRed monomer fusion (pET32a); label: CyDye5-dUTP incorporated in the synthesized complementary strand; 3' TTTTT single-stranded linker to array surface; dsDNA, one strand shown
Outline: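 Ni–NTA purification followed expression in E. coli BL21-CodonPlus of transcription factors fused N-terminally to a polyhistidine tag and DsRed. At 200 nM in PBS with 2% BSA, salmon testes DNA and 50 µM zinc acetate, the protein was incubated for 1 h at 25 °C with a custom Agilent array that had been primer-extended with Cy5-dUTP and blocked with 2% BSA. After washing, the array was read on an Axon 4000B scanner. The binding signal is per-feature fluorescence intensity in arbitrary units.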

OsWRKY34, sequence (Q0JBA9 entry or part of it): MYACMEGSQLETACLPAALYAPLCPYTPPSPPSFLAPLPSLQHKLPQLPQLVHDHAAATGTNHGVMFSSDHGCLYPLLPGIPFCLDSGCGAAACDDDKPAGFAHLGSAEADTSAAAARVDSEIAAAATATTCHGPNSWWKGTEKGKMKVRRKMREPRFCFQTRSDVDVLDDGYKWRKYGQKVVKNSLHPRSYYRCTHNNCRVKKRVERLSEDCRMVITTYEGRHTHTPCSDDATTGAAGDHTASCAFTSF

**Q.** Which binding signal does the source give for “GCTTAATTACATGGGAGAGGCTTTGTTTCTTGTTTATTTTCGGAGTCACCTAGTGCAG” here?
**A.** The binding signal was 8760 fluorescence intensity (a.u.).

**Q.** How did the binding signal turn out when “GTTAAATTCGAGGGGTTTCTTGTAATTTCGGGGTGGATAACGGAGTCACCTAGTGCAG” was run?
**A.** Its binding signal is 16500 fluorescence intensity (a.u.).

**Q.** Which binding signal does the source give for “ATCCGTGTATTATAGCGTTTCGTAGTAGTATTTTTATGTCCGGAGTCACCTAGTGCAG” here?
**A.** Its binding signal is 9280 fluorescence intensity (a.u.).

**Q.** “ACCTGACTAGCAAGCAACAATCATGTAACTTTTCACCTTTCGGAGTCACCTAGTGCAG” was tested. Which binding signal did it give?
**A.** Its binding signal is 8070 fluorescence intensity (a.u.).

**Q.** “TTTTGAAATCCGCGCCTACTTTTTTCTTGTCTCTTCTGTGCGGAGTCACCTAGTGCAG” was tested. Which binding signal did it give?
**A.** Its binding signal is 8400 fluorescence intensity (a.u.).

**Q.** For “CTTTTTTCTCTGCGGGTTCTTCAATTATTCAGGGTTTCTTCGGAGTCACCTAGTGCAG”, which binding signal is on record?
**A.** The binding signal was 16800 fluorescence intensity (a.u.).

**Q.** For “ATGTTTTTTTTTGGGTCGCTTTCTTTGTGTGTGTATATATCGGAGTCACCTAGTGCAG”, which binding signal is on record?
**A.** Its binding signal is 16400 fluorescence intensity (a.u.).

**Q.** For “CCATCATATTTGACTATTTTCAGGTGTTAGTTTGGACGATCGGAGTCACCTAGTGCAG”, which binding signal is on record?
**A.** The binding signal was 9210 fluorescence intensity (a.u.).

**Q.** How did the binding signal turn out when “GTGGACTTTTTTCCTTCTCCTTTTCCTTTGTGTTGTTTCGCGGAGTCACCTAGTGCAG” was run?
**A.** The binding signal was 8860 fluorescence intensity (a.u.).

**Q.** For “CGAGGGAGGGGAGGCGGCGGAGGCGAGAGAGGAGAGGGGACGGAGTCACCTAGTGCAG”, which binding signal is on record?
**A.** The binding signal was 11000 fluorescence intensity (a.u.).

**Q.** How did the binding signal turn out when “CTTCCCTAAATGTTTAACGCCATTGACTTTTTTAAACATGCGGAGTCACCTAGTGCAG” was run?
**A.** The binding signal was 12900 fluorescence intensity (a.u.).

**Q.** For “GAGGAGGGACTCGGGGCGGGAGGAAGACGGCGAGGAGGGGCGGAGTCACCTAGTGCAG”, which binding signal is on record?
**A.** Its binding signal is 16500 fluorescence intensity (a.u.).

**Q.** Which binding signal does the source give for “TCCGTCCCTAAATATTTGACGCCGTTGACTTTTTAACACACGGAGTCACCTAGTGCAG” here?
**A.** The binding signal was 35700 fluorescence intensity (a.u.).

**Q.** For “ATCCATCCATCTATTCGCTTCCCTTTCCTTGCACCTCTGCCGGAGTCACCTAGTGCAG”, which binding signal is on record?
**A.** Its binding signal is 9050 fluorescence intensity (a.u.).

**Q.** With “CGCTCACTCGGTTTGGTTTGGTTTGGATTGTATTGGGTTGCGGAGTCACCTAGTGCAG” as the sequence, how does the binding signal read?
**A.** Its binding signal is 39200 fluorescence intensity (a.u.).

**Q.** For “GGACGGCGGCGAGCGGCGAGGAGGAGGCGGGGAGGTGGGACGGAGTCACCTAGTGCAG”, which binding signal is on record?
**A.** Its binding signal is 9580 fluorescence intensity (a.u.).

**Q.** “GTTAGGCATGCTGCTTGTTTATTTTTTTTCAAGTTGAGAACGGAGTCACCTAGTGCAG” was tested. Which binding signal did it give?
**A.** Its binding signal is 8140 fluorescence intensity (a.u.).

**Q.** With “CGGTTGACTTTTTTTTTCTAATAAGCCAAAACGGCTTATTCGGAGTCACCTAGTGCAG” as the sequence, how does the binding signal read?
**A.** The binding signal was 18800 fluorescence intensity (a.u.).

**Q.** With “GGTTGGCTTCTTCTCGGTTTGTTCGTTCCTTGTGGTCGAGCGGAGTCACCTAGTGCAG” as the sequence, how does the binding signal read?
**A.** The binding signal was 8240 fluorescence intensity (a.u.).

**Q.** For “CCTCCGTTTTTAAATATTTGATGCCGTTGACTTTTTAAAACGGAGTCACCTAGTGCAG”, which binding signal is on record?
**A.** Its binding signal is 19900 fluorescence intensity (a.u.).

**Q.** “GCTTGGTCTATAAGTTGCTGCTCTGCCCTGCTCGGCCTCACGGAGTCACCTAGTGCAG” was tested. Which binding signal did it give?
**A.** The binding signal was 12000 fluorescence intensity (a.u.).

**Q.** Which binding signal does the source give for “CGCTCCACCACCCGCCCGCTCGCCCATTTCCTCTCCCTTTCGGAGTCACCTAGTGCAG” here?
**A.** Its binding signal is 12300 fluorescence intensity (a.u.).

**Q.** With “TCATCCGCACCAACACCATTAGTTATATTACCCACACATCCGGAGTCACCTAGTGCAG” as the sequence, how does the binding signal read?
**A.** The binding signal was 8520 fluorescence intensity (a.u.).

**Q.** With “ATTTCTAAATATTTGACGTCGTTGACTTTTTTAAACATGTCGGAGTCACCTAGTGCAG” as the sequence, how does the binding signal read?
**A.** Its binding signal is 26800 fluorescence intensity (a.u.).

**Q.** With “CTACATGGGTGTTGACTCATTTTATTTATCTTTTTCTCCACGGAGTCACCTAGTGCAG” as the sequence, how does the binding signal read?
**A.** The binding signal was 10300 fluorescence intensity (a.u.).

**Q.** With “CTCGTATAGTTAGCTTGGAGGACTGAGCTTTGTGGGTGGGCGGAGTCACCTAGTGCAG” as the sequence, how does the binding signal read?
**A.** The binding signal was 8880 fluorescence intensity (a.u.).

**Q.** How did the binding signal turn out when “GTGGAGCTATACCTTCTACTCTCAGCAATTGTCCTTTAGACGGAGTCACCTAGTGCAG” was run?
**A.** The binding signal was 9460 fluorescence intensity (a.u.).

**Q.** “CACACACACTCCACTACTCCACTGCACTGCAGTCTCTCTCCGGAGTCACCTAGTGCAG” was tested. Which binding signal did it give?
**A.** Its binding signal is 10100 fluorescence intensity (a.u.).

**Q.** “TCCAACTCACTTATCTCGTTTTCCGCGCACACGTTTTTTACGGAGTCACCTAGTGCAG” was tested. Which binding signal did it give?
**A.** Its binding signal is 16500 fluorescence intensity (a.u.).

**Q.** How did the binding signal turn out when “CGAATGGTCAAACATGTAGAAAAAAGTCAACGGTGTCATCCGGAGTCACCTAGTGCAG” was run?
**A.** The binding signal was 16900 fluorescence intensity (a.u.).

**Q.** With “CGTTGGATAATCTCTAGTACATGTATATACATTTGGCTCTCGGAGTCACCTAGTGCAG” as the sequence, how does the binding signal read?
**A.** The binding signal was 8220 fluorescence intensity (a.u.).

**Q.** For “ATCGGCGCCGTCGACCGCGACCACCCTGCCGCCGAGCGCCCGGAGTCACCTAGTGCAG”, which binding signal is on record?
**A.** Its binding signal is 10300 fluorescence intensity (a.u.).

**Q.** Which binding signal does the source give for “TTTTGCCCTTTTTCTCTCGCCAGCTCGGACCCGTCGTGACCGGAGTCACCTAGTGCAG” here?
**A.** Its binding signal is 8730 fluorescence intensity (a.u.).

**Q.** “GTAGATGTCGGGTGGGATGGTTTCAGGAAAAGAAACATGACGGAGTCACCTAGTGCAG” was tested. Which binding signal did it give?
**A.** The binding signal was 12800 fluorescence intensity (a.u.).

**Q.** With “TTCTTCCCAGCCAGTGTTCCTAGTATCCATTCTCTCTCAACGGAGTCACCTAGTGCAG” as the sequence, how does the binding signal read?
**A.** The binding signal was 9850 fluorescence intensity (a.u.).

**Q.** How did the binding signal turn out when “TCCTCCTGTCTCTGCCTCTGCTCGGCTAGTCTAGTGTACTCGGAGTCACCTAGTGCAG” was run?
**A.** Its binding signal is 8810 fluorescence intensity (a.u.).

**Q.** “GTGCTCTCTGCTGGCTGCGACGCCATATATGCCTTTCTTCCGGAGTCACCTAGTGCAG” was tested. Which binding signal did it give?
**A.** The binding signal was 8720 fluorescence intensity (a.u.).

**Q.** For “TCACTTTTTTTTCCATTCATTGTATGATTTCTTCTATTATCGGAGTCACCTAGTGCAG”, which binding signal is on record?
**A.** Its binding signal is 10900 fluorescence intensity (a.u.).

**Q.** For “ACAGCGGTTTTGGTTGACGTAGTGCCTATGTGGCGTTGACCGGAGTCACCTAGTGCAG”, which binding signal is on record?
**A.** The binding signal was 11700 fluorescence intensity (a.u.).

**Q.** Which binding signal does the source give for “CGCAGTCCGAAGTTGATTTTTTTTTTTTTTACGGAGTACTCGGAGTCACCTAGTGCAG” here?
**A.** The binding signal was 8250 fluorescence intensity (a.u.).

**Q.** Which binding signal does the source give for “TACATCCCTTGCCATCTCCATCGCCGGCTTCCTCGCCATTCGGAGTCACCTAGTGCAG” here?
**A.** The binding signal was 17100 fluorescence intensity (a.u.).

**Q.** How did the binding signal turn out when “TCTGTTGTGCTCTTTCGTGTGATAGATCGATTTTTTGATTCGGAGTCACCTAGTGCAG” was run?
**A.** The binding signal was 10600 fluorescence intensity (a.u.).

**Q.** Which binding signal does the source give for “AGTAAGAGATCTCAAATTGATATGGGTTCTTGTTTTATATCGGAGTCACCTAGTGCAG” here?
**A.** Its binding signal is 8150 fluorescence intensity (a.u.).

**Q.** Which binding signal does the source give for “AATTTGGTGGGGTCGGGGTGGGTGCTTTAACTGGGGAGATCGGAGTCACCTAGTGCAG” here?
**A.** Its binding signal is 24500 fluorescence intensity (a.u.).

**Q.** “GGGCTGGTTTGGCTTGGCTGTTACAAAGACAAAGAATGACCGGAGTCACCTAGTGCAG” was tested. Which binding signal did it give?
**A.** The binding signal was 16800 fluorescence intensity (a.u.).
